Screens deposited in PubChem BioAssay by National Center for Advancing Translational Sciences (NCATS).
This is a sample that favours compounds with a hit; in the whole collection about 2.2% have one here.
aSyn yeast inh = alpha-synuclein toxicity inhibition in yeast; Yeast expressing alpha-synuclein, growth rescue, BacTiter-Glo, 24 h; Potency, µM (top dose mostly 46.1 µM), without a hit: at the highest dose growth rescue (activation), most hits filed as activators; 0.14% of 370,000 active; AID 652106; also: % of control where 0% means no effect; nearly all actives have a fitted effect of over 65% in size
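Screening used galactose-induced yeast with toxic alpha-synuclein levels, exposed to compound for 24 hr at 30 deg C. Cell growth, read with BacTiter-Glo luminescence, gave the measured signal.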
Mito fusion act = blocks mitochondrial division or promotes mitochondrial fusion. S. cerevisiae fusion-defective mutant growth rescue, CellTiterGlo 48 h. 0.23% of 320,000 active. Potency, µM (series often up to 46.1 µM), for inactives: top-dose growth rescue (activation), usual class: activators; also: % of control where 0% means no effect; nearly all actives have a fitted effect of over 45% in size
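Yeast fusion mutant, YPEG (non-fermentable carbon), compound, 48 h at 37C non-permissive; CellTiterGlo added, 10 min RT, luminescence read. Rescued growth = division inhibition.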
Abeta yeast res = compounds reversing amyloid beta toxicity in yeast | yeast expressing A-beta42, growth rescue, OD600, 48 h; response scale: 0% DMSO, 100% iron-clioquinol control | Potency, µM (doses to about 46.1 µM), hits mostly activators | 0.063% of 410,000 active; also: nearly all actives have a fitted effect of over 55% in size
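Yeast growth medium received pinned compounds, then yeast cells expressing toxic A-beta were added; plates incubated at 30 C for 48 hr. Growth read as absorbance at 600 nm, normalized to DMSO and equimolar FeCl3 plus clioquinol controls.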
TDP-43 yeast inh = rescues yeast growth from TDP-43 toxicity; AID 652104; 1.8% of 410,000 active; Potency, µM (top dose mostly 46.1 µM), without a hit: top-dose growth rescue (activation), usual class: activators; TDP-43 expressing yeast growth rescue, BacTiter-Glo, 24 h; also: % of control where 0% means no effect; nearly all actives have a fitted effect of over 50% in size
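In this qHTS, compounds that restore growth of yeast expressing TDP-43 appear as activators. Cells (OD600=0.02, galactose medium, raffinose-pregrown) are incubated with compound 24 hr at 30 deg C and growth is quantified by BacTiter-Glo.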
FUS yeast rescue = FUS proteinopathy suppression in yeast. AID 1347120. S. cerevisiae FUS-expressing, growth rescue, OD600, 24 h. 0.24% of 390,000 active. Potency, µM (titrated, usually from 76.6 µM), actives largely listed as activators;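 also: plate controls were DMSO vehicle for no effect and reference control for full effect; nearly all actives have a fitted effect of over 55% in size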
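Yeast FUS proteinopathy model; galactose-induced FUS (2%), starting OD 0.005. Cpds in dilution series, 24hr, 30C, 99% humidity. Abs 600 nm growth. Pos ctrl CP55940 (top 92uM final); neg ctrl DMSO.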
Active calls of the source: *; [ ] = dose if it differs, or a comment. Calls follow the shape of the dose curve; as a rule, active = well fitted curve in the direction sought with a large enough effect; inconclusive = small, poorly fitted or top-dose-only effect, or another doubt; inactive = no such curve, though single readings can be large; an effect the other way counts as inactive or inconclusive. Potency is read from the fitted curve at half-maximal effect.

Results for CCOc1ccc(CCNC(=O)CCSCc2ccc(Cl)cc2)cc1OCC ?
Abeta yeast res: inactive; TDP-43 yeast inh: 21%; FUS yeast rescue: inactive

Results for Cc1cc(OCCSc2nnc(-c3cccs3)n2C)ccc1Cl ?
aSyn yeast inh: -1%; Mito fusion act: 9%; Abeta yeast res: inactive; TDP-43 yeast inh: inconclusive; FUS yeast rescue: inactive

How did COc1ccccc1NC(=O)c1sc2nc(N3CCOCC3)c3c(c2c1N)CC(C)(C)OC3 do in these assays?
aSyn yeast inh: -1%; Abeta yeast res: inactive; TDP-43 yeast inh: 0%; FUS yeast rescue: inactive

Results for O=C(CCSc1ccc(Br)cc1)c1ccc(O)cc1 ?
aSyn yeast inh: 2%; Mito fusion act: 7%; Abeta yeast res: inactive; TDP-43 yeast inh: 11µM*; FUS yeast rescue: inactive

Results for Cc1cccc(NC(=O)C(=O)NCC(c2cccnc2)N2CCc3ccccc3C2)c1C (configuration not stated) ?
Abeta yeast res: inactive; TDP-43 yeast inh: 21%; FUS yeast rescue: inactive

What do the screens show for `O=C(CSc1ccc(-c2cccs2)nn1)N1CCCCC1`?
aSyn yeast inh: 1%; Mito fusion act: -5%; Abeta yeast res: inactive; TDP-43 yeast inh: 22µM*

What do the screens show for `CCc1nc2ccc(C(=O)Nc3cc(-c4ccccc4)ccc3OC)cn2c1N(CC)Cc1cccc(Br)c1`?
aSyn yeast inh: 0%; Abeta yeast res: inactive; TDP-43 yeast inh: 16µM*; FUS yeast rescue: inconclusive

How did O=[N+]([O-])c1ccc(/C=N/NC(=S)Nc2ccccc2)o1 do in these assays?
aSyn yeast inh: -4%; Mito fusion act: 7%; Abeta yeast res: inactive; TDP-43 yeast inh: 12%; FUS yeast rescue: inactive

How did CCN(CC)c1nc(-c2ccc(C(C)(C)C)cc2)nc2ccccc12 do in these assays?
Abeta yeast res: inactive; TDP-43 yeast inh: 11%; FUS yeast rescue: inactive

Results for CC1(C(=O)NS(=O)(=O)c2ccc(F)cc2F)CCN1C(=O)CCc1ccccc1 (configuration not stated) ?
aSyn yeast inh: 0%; Abeta yeast res: inactive; TDP-43 yeast inh: 14%; FUS yeast rescue: inactive

What do the screens show for `Oc1cccc(/C=C/c2ccc3cccc(O)c3n2)c1`?
aSyn yeast inh: inconclusive; Mito fusion act: 25%; Abeta yeast res: inconclusive; TDP-43 yeast inh: 13µM*; FUS yeast rescue: inactive

Results for COCc1cccc(-c2csc(C(N)c3ccc(F)c(F)c3)n2)c1 (configuration not stated) ?
aSyn yeast inh: 0%; Abeta yeast res: inactive; TDP-43 yeast inh: 16%; FUS yeast rescue: inactive

Results for O=C(CC(=O)c1ccccn1)c1ccccc1 ?
aSyn yeast inh: 13µM*; Abeta yeast res: inconclusive; TDP-43 yeast inh: inconclusive

Results for O=C(NNC(=O)C(Cl)Cl)c1cnn(-c2ccccc2)c1C(F)(F)F ?
aSyn yeast inh: 16µM*; Mito fusion act: -1%; Abeta yeast res: inactive; TDP-43 yeast inh: -2%; FUS yeast rescue: inactive

How did COc1cc2c(cc1OC)CN(c1nc(-c3cccnc3)nc3ccccc13)CC2 do in these assays?
aSyn yeast inh: 3%; Mito fusion act: -5%; Abeta yeast res: inactive; TDP-43 yeast inh: 14µM*; FUS yeast rescue: inactive

How did CCCN(C(=O)c1cc2c(=O)n(CC)c3ccccc3c2s1)c1ccccc1F do in these assays?
Abeta yeast res: inactive; TDP-43 yeast inh: 7%; FUS yeast rescue: inactive

How did NC(=S)Nc1cccc2cc3ccccc3cc12 do in these assays?
aSyn yeast inh: -24%; Mito fusion act: 0%; Abeta yeast res: inactive; TDP-43 yeast inh: inconclusive; FUS yeast rescue: inactive

What do the screens show for `CCCCC(c1nnnn1CC1CCCO1)N1CCN(c2ccccc2)CC1` (configuration not stated)?
aSyn yeast inh: 1%; Mito fusion act: 6%; Abeta yeast res: inactive; TDP-43 yeast inh: 7%; FUS yeast rescue: inactive

Results for CCC(=O)c1ccc(N2CCN(C(=O)c3ccccc3F)CC2)c(F)c1 ?
aSyn yeast inh: 7%; Mito fusion act: 10µM*; Abeta yeast res: inactive; TDP-43 yeast inh: inconclusive; FUS yeast rescue: inactive
